For 16 molecules, growth results are on record in PubChem BioAssay (NCI).

This is part of a sample that, as a whole, favours compounds with a hit. Of some 83,000 tested, about 20% had one in any assay.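 Activity criterion: percent growth below 10, measured after cells in 96-well plates were exposed to a single compound concentration for 48 hours.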 A number with no mark means an inactive call. Calls of active or inactive are those of the source.

Some test systems named below: T-47D breast; BT-549 breast; MDA-MB-435 melanoma; SW-620 colon; MCF7 breast; HCT-116 colon; HCC-2998 colon; KM12 colon.
What all share (experiment): NCI-60 one-dose screen, 48 h (100 = growth as untreated, 0 = no growth, -100 = all killed)
Holding throughout (conditions): 10 µM unless noted

Turning to `C#CCOc1cccc(Nc2c(Cl)c(CCl)nc3ccc(Oc4ccccc4)cc23)c1`, the growth in the test on T-47D breast is 82.1%; in the test on BT-549 breast, 15.8%; with MDA-MB-435 melanoma, 15.6%; in the test on SW-620 colon, 20.6%; with MCF7 breast, 12.9%; with HCT-116 colon, 27.2%. Moreover, the results for the growth with HCC-2998 colon and with KM12 colon were 104% and 69.7%, respectively.

Regarding `COCCNC(=O)Cc1cc(-c2ccc(Cl)cc2)n(-c2ccccc2)c1C`, the growth with T-47D breast is 56.3%; with BT-549 breast, 83.5%; in the test on MDA-MB-435 melanoma it was 93.7%; in the test with SW-620 colon, 94.9%; in the test on MCF7 breast it was 88.6%; in the test with HCT-116 colon, 80.4%. Moreover, the values for the growth in the test with HCC-2998 colon and with KM12 colon were 99.3% and 91.7%, respectively.

On to `CC(C)C(=O)Nc1ncc(C(=O)NCCN(Cc2ccccc2)C(=O)c2ccc(S(=O)(=O)Nc3ccccc3)cc2)s1`, for which the growth was 91.7% in the test with T-47D breast; 89.2% in the test with BT-549 breast; 98.1% with MDA-MB-435 melanoma; 107% with SW-620 colon; 85.8% in the test with MCF7 breast; 90.9% with HCT-116 colon. Moreover, the values for the growth in the test on HCC-2998 colon and with KM12 colon were 106% and 105%, respectively.

Regarding `CCNCCNc1c(C)c(-c2ccc(C(F)(F)F)cc2)c(C#N)c2nc3ccccc3n12`, the growth is 82.6% in the test on T-47D breast; 75.5% in the test with BT-549 breast; 65.2% with MDA-MB-435 melanoma; 93.6% with SW-620 colon; 76.2% in the test on MCF7 breast; 93.4% in the test with HCT-116 colon. For the same molecule, the growth with HCC-2998 colon was 99.4%; in the test on KM12 colon, 97%.

Regarding `CC(C)(C)c1ccc(C(=O)Nc2sc3c(c2C#N)CCC(=O)C3)cc1`, the growth was -31.8% (active) in the test on T-47D breast; -11.7% (active) in the test on BT-549 breast; 6.81% (active) in the test on MDA-MB-435 melanoma; -51% (active) with SW-620 colon; 8.36% (active) with MCF7 breast; 2.24% (active) in the test on HCT-116 colon. Moreover, the growth was 48.1% in the test with HCC-2998 colon and 12% in the test on KM12 colon.

`O=C(O)c1nn(-c2ccc(Cl)cc2)nc1N1CCCC1`: the growth in the test on T-47D breast was 94.4%; in the test on BT-549 breast, 95.4%; in the test with MDA-MB-435 melanoma it was 100%; with SW-620 colon, 90.6%; in the test with MCF7 breast, 91%; in the test with HCT-116 colon it was 101%. For the same molecule, the growth is 103% with HCC-2998 colon and 107% in the test with KM12 colon.

For `COc1ccc(/C=C\c2cc(OC)c(OC)c(OC)c2)cc1OCC(=O)Nc1nc2ccccc2s1`, the growth is 18.5% in the test on T-47D breast; 38.7% in the test with BT-549 breast; -2.64% (active) in the test with MDA-MB-435 melanoma; 30% with SW-620 colon; 9.7% (active) in the test with MCF7 breast; 5.14% (active) in the test on HCT-116 colon. Besides, the growth in the test on HCC-2998 colon was 35.6%; in the test on KM12 colon, 5.76% (active).

For `CC/C(=C(/c1ccc(Cl)cc1)c1ccc(OCCN(CC)CC)cc1)c1ccc(OC)cc1`, the growth with T-47D breast is 39.1%; in the test on BT-549 breast it was 67.7%; in the test on MDA-MB-435 melanoma, 69.1%; in the test on SW-620 colon, 40.2%; with MCF7 breast it was 13.7%; in the test on HCT-116 colon it was 34.2%. Also, the growth in the test with HCC-2998 colon was 54.7%; in the test with KM12 colon, 35.1%.

Turning to `CCN1CCN(C(=O)[C@]23CC[C@@H](C)[C@H](C)[C@@H]2C2=CC[C@@H]4[C@@]5(C)C/C(=C/c6ccncc6)C(=O)C(C)(C)[C@@H]5CC[C@@]4(C)[C@]2(C)CC3)CC1`, the growth in the test with T-47D breast is 27.1%; with BT-549 breast, 52.2%; with MDA-MB-435 melanoma, -51.1% (active); with SW-620 colon, -22.6% (active); in the test with MCF7 breast, 4.97% (active); in the test with HCT-116 colon, -51.9% (active). Further, the results for the growth with HCC-2998 colon and with KM12 colon were -28.9% (active) and 5.49% (active), respectively.

Turning to `O=C(Nc1ccccc1CNc1nc(Nc2ccc(OCCN3CCCC3)cc2)ncc1Cl)NC1CCCCC1`, the growth with T-47D breast is 100%; in the test with BT-549 breast it was 83.7%; in the test on MDA-MB-435 melanoma, -83.9% (active); in the test with SW-620 colon it was 87.7%; in the test on MCF7 breast, 55.2%; with HCT-116 colon it was 90.9%. Moreover, the growth was 95.5% with HCC-2998 colon and 71.5% in the test on KM12 colon.

Consider `Cc1ccc(NC(=O)c2ccc(Nc3ncnc4c3cnn4-c3cccc(F)c3)cc2)cc1`, for which the growth with T-47D breast is 92.6%; with BT-549 breast, 99.7%; in the test with MDA-MB-435 melanoma, 100%; in the test on SW-620 colon it was 101%; in the test with MCF7 breast, 96.5%; in the test with HCT-116 colon, 101%. In addition, the results for the growth in the test on HCC-2998 colon and in the test with KM12 colon were 107% and 102%, respectively.

Consider `COc1cc2c(c(OC)c1OC)CCC(c1cccc(C(=O)Nc3ccc([N+](=O)[O-])cc3)c1)O2` (stereo not drawn), for which the growth in the test on T-47D breast was 9.09% (active); in the test with BT-549 breast, 27.4%; in the test on MDA-MB-435 melanoma it was 54.5%; in the test with SW-620 colon, 77.7%; with MCF7 breast it was 45.9%; in the test with HCT-116 colon, 40.4%. The values for the growth in the test on HCC-2998 colon and in the test on KM12 colon were 68.3% and 57.7%, respectively.

As for `O=C(OCc1ccc2c(Br)cc(Br)c(O)c2n1)N1CCN(C(=O)c2cc3ccccc3[nH]2)CC1`, the growth with T-47D breast was 27.9%; in the test on BT-549 breast, 56%; in the test on MDA-MB-435 melanoma, 43.9%; in the test with SW-620 colon, 25.3%; in the test on MCF7 breast, 29.5%; with HCT-116 colon, 22.4%. Moreover, the growth in the test on HCC-2998 colon is 53.1%; in the test with KM12 colon, 29.5%.

As for `CC(=O)c1c(/C=C/c2ccc(C)cc2)c2ccccc2[nH]c1=O`, the growth was 85.7% in the test with T-47D breast; 95.1% with BT-549 breast; 96.1% in the test on MDA-MB-435 melanoma; 95.1% in the test on SW-620 colon; 88.7% in the test on MCF7 breast; 91.7% in the test with HCT-116 colon. Moreover, the results for the growth in the test with HCC-2998 colon and in the test with KM12 colon were 96.5% and 100%, respectively.

Take `CCCS(=O)(=O)Nc1cccc(Nc2ncnc3cc(NC(=O)CCl)ccc23)c1Cl`: the growth with T-47D breast was -41.8% (active); in the test with BT-549 breast it was -68.2% (active); in the test on MDA-MB-435 melanoma it was -46.9% (active); with SW-620 colon, -33.6% (active); in the test with MCF7 breast, -13% (active); in the test with HCT-116 colon, -27.9% (active). Also, the growth with HCC-2998 colon was 4.99% (active); with KM12 colon, -32.2% (active).

On to `O=C1C(Nc2ccc(Br)cc2)=C(I)C(=O)c2ncccc21`, for which the growth with T-47D breast is -41.3% (active); in the test on BT-549 breast, 63.9%; in the test on MDA-MB-435 melanoma it was -79% (active); in the test with SW-620 colon it was -24.6% (active); with MCF7 breast, -35.4% (active); with HCT-116 colon, -36.2% (active). In addition, the growth with HCC-2998 colon is 87.3%; in the test on KM12 colon, 49.9%.
